From PubChem
PrPC TRFRET = cell surface PrPC inhibition, primary TR-FRET screen. P04156. hit rate 0.43% among 370,000. TR-FRET read-out. inhibition, % at 13.8 µM; in the data active = inhibition above about 24%; also: 0% = median of the test wells and 100% = reference compound wells
PfHsp40 rescue = rescue of PfHsp40-mediated yeast toxicity; S. cerevisiae expressing PfHsp40, growth rescue, ATP luminescence; growth rescue, % at 12.5 µM; hit rate 0.68% among 340,000; in the data active = growth rescue above about 28%, passing the limit was not always enough;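 also: yeast W303a lacking pdr1 and pdr3 grown in galactose medium; growth measured after three days at 30 °C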
Vc quorum ag = induces V. cholerae light production without autoinducers; V. cholerae BH1578 lux reporter, luminescence, 6 h; activation, % at 18.7 µM; hit rate 0.16% among 350,000; AID 588436; in the data active = activation mostly above about 9.7%, no sharp cut-off
SSB-PriA inh = K. pneumoniae PriA-SSBct interaction inhibition; AlphaScreen SSBct-PriA binding, biotinylated peptide; inhibition, % at 33 µM; hit rate 0.6% among 430,000; in the data active = inhibition mostly above about 37%, no sharp cut-off; inactive = mostly below about 20%;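 also: plate controls were negative control peptide for no effect and reference peptide for full effect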
SARS 3CLpro inh = SARS-CoV 3CLpro protease inhibition; P0C6X7; recombinant SARS-CoV 3CLpro, quenched FRET peptide cleavage; inhibition, % at 6 µM; hit rate 0.14% among 290,000; AID 1706; in the data active = inhibition above about 12%
PrP UTR inh = inhibition of PrP 5' UTR reporter expression. cell-based PrP 5' UTR mRNA reporter, plate reader. inhibition, % (test concentration not listed). hit rate 0.35% among 340,000. AID 488862; in the data active = inhibition above about 52%; also: 0 = median of the neutral control wells
* marks the source's active call; other numbers are inactive results; i = inactive; u = inconclusive; x = no result shown; + = active, no number; ! = not confirmed by another sample. Sampled rows, rich in hits. Any-hit rate of the full collection: about 1.6%.

SMILES	PrPC TRFRET	PfHsp40 rescue	Vc quorum ag	SSB-PriA inh	SARS 3CLpro inh	PrP UTR inh
Cc1cc(=O)oc2c1c(C)nn2-c1nn[nH]n1	-1	-2	i	58*	-2	-10
C=CCSc1ncc(-c2ccc(OC)cc2)n1-c1cccc(Cl)c1	x	x	x	32*	x	x
COc1ccccc1N1CCN(C(=O)Cc2csc(Nc3ccccc3)n2)CC1	x	x	x	6	x	x
CCOc1ccc(NC(=O)c2ccc(F)c(S(=O)(=O)N3CCN(c4cccc(Cl)c4)CC3)c2)cc1	x	x	x	0	x	x
Cc1ccccc1Cn1nnc2c(=O)n(Cc3nc(-c4ccc5c(c4)OCO5)no3)cnc21	x	x	x	-8	x	x
Cc1cc2c(cn1)C(CCC#N)(CCC#N)c1ccccc1-2	-1	54*	-1	2	3	-36
Cc1cc(N2CCCCC2)nc(N2CCN(C(=O)c3ccc4c(c3)OCO4)CC2)n1	x	x	x	8	x	x
COCCN1CCC(CNS(=O)(=O)c2cccs2)CC1	x	x	x	-5	x	x
O=C(CF)NC(Nc1cccc2cccnc12)C(Cl)(Cl)Cl (configuration not stated)	-4	0	3	73*	-8	-17
CN(C)S(=O)(=O)c1cccc(NC(=O)CNCc2ccccn2)c1	-5	0	0	50*	1	-3
CC(C)c1nc(SCC(=O)O)c2c(=O)n(C)c(=O)n(C)c2n1	x	x	x	-4	x	x
CC1CCN(S(=O)(=O)c2ccc(NC(=O)c3ccncc3)cc2)CC1	2	3	-2	-4	2	-20
Cc1ccc(NC(=O)Nc2c[nH]c3ccccc23)cc1Cl	x	x	x	-10	x	x
CC(C)=CCc1c(O)ccc(C(=O)Cc2ccccc2)c1O	10	611*	-1	-23	-1	-26
CCCc1nn(C)c2c(=O)[nH]c(-c3cc(S(=O)(=O)N(CCO)CCO)ccc3OCC)nc12	-12	1	-2	0	2	-12
Cc1nn2c(NCc3ccccn3)cc(C(C)C)nc2c1-c1ccccc1	-12	37*	-1	-10	2	-12
CC(C)c1cc(-c2cc(C(=O)NCc3ccccc3)on2)nc(NCC2CC2)n1	3	387*	0	-16	x	-14
COC(=O)C1=C(c2cccc(OCc3ccccc3)c2)C[C@@H]2CC[C@H]1N2C(=O)NCc1ccc(N(C)C)cc1	10	0	-1	56*	x	-26
Cc1cc(NS(=O)(=O)c2ccc(NC(=O)CSc3nnc(-c4ccco4)n3Cc3ccco3)cc2)nc(C)n1	8	54*	i	-3	2	-24
Cc1ccc(C2C(C#N)=C(N)SC(N)=C2C#N)c(C)c1	x	-1	-1	-2	-4	-7
O=C(NCCCS(=O)(=O)N1CCN(c2ccccn2)CC1)c1ccc(=O)[nH]c1	x	x	x	-20	x	x
CCCN1CCCc2cc(CCNC(=O)c3cc(Cl)ccc3OC)ccc21	x	x	x	66*	x	x
COc1ccc(CC2(C)OC(c3ccc([N+](=O)[O-])cc3)=NN2C(C)=O)cc1 (configuration not stated)	-2	u	0	45*	-1	-15
Cc1ccc(Cl)c2sc(NC(=O)CCc3ccccc3)nc12	x	x	x	-13	x	x
OC(COc1ccc(Cl)cc1Cl)Cn1ccnc1 (configuration not stated)	-3	-1	i	2	-1	x
SMILES	PrPC TRFRET	PfHsp40 rescue	Vc quorum ag	SSB-PriA inh	SARS 3CLpro inh	PrP UTR inh
CCCn1c(N)c(C(=O)CSc2nc3ccccc3s2)c(=O)[nH]c1=O	4	-1	i	4	-1	-16
Nc1nc2c(s1)-c1cccc3cccc-2c13	x	x	x	66*	x	x
O=C1OC(c2cccs2)=N/C1=C\c1ccc(-c2cccc(Cl)c2)o1	-6	0	i	91*	-2	-5
Cc1cc(C(=O)Nc2sccc2C#N)no1	x	x	x	-3	x	x
Cc1cc(C)c(S(=O)(=O)N2CCOC2CNC(=O)C(=O)NCCCn2ccnc2)c(C)c1 (configuration not stated)	-6	0	0	50*	2	-10
CCOC(=O)NCC1CCN(C(=O)COc2ccccc2)CC1	x	x	x	-10	x	x
O=C(Nc1nc(-c2ccccc2)cs1)c1ccccc1[N+](=O)[O-]	x	x	x	84*	x	x
Cc1cc(C(=O)OCC(=O)Nc2cc(Cl)ccc2C)c(C)o1	9	-1	12	0	x	-7
COc1ccccc1CCNC(=O)CSc1ccc(-c2ccc3c(c2)OCO3)nn1	x	x	x	67*	x	x
c1ccc(-c2nc(NCC3CCCO3)c3ccccc3n2)nc1 (configuration not stated)	-7	-1	-1	89*	4	-24
Oc1c(Br)cc(Br)cc1CNc1ccc(F)cc1	-5	187*	0	-2	-3	-17
COc1cccc2sc(N(CCCN(C)C)C(=O)c3ccc(S(=O)(=O)N4CCCc5ccccc54)cc3)nc12	-15	-1	i	20*!	1	-7
Cc1cccc(Nc2nc(N)c([N+](=O)[O-])c(N3CC(C)CC(C)C3)n2)c1 (configuration not stated)	0	64*	i	50*	3	-9
OCCN1CCN(CC(O)COCC23CC4CC(CC(C4)C2)C3)CC1 (configuration not stated)	x	x	x	5	x	x
CCc1ccc(S(=O)(=O)/N=C2\C=C(Nc3ccc(O)cc3)C(=O)c3ccccc32)cc1	x	4	0	x	8	-22
Cc1cc([N+](=O)[O-])c(NCCCO)c([N+](=O)[O-])c1	x	x	x	24	x	x
O=C(NCCn1ccnc1-c1ncccn1)C1(c2ccccc2)CCOCC1	x	x	x	40*	x	x
Cc1ccc(NC(=O)c2c(C(F)(F)F)nn(C)c2SCc2ccc(Cl)cc2)cc1C	11	1	1	-24	5	9
Clc1cncc(Cl)c1N/N=C/c1ccccn1	x	x	x	i	x	x
C=CCNC(=S)NNC(=O)c1ccccn1	x	x	x	148*	x	x
COc1cc(SC#N)ccc1N=Cc1c(C)[nH]n(-c2ccc(C)cc2C)c1=O	15	38*	i	12	2	-10
COc1ccc(C)cc1NC(=O)CS(=O)c1ncc(-c2ccccc2)n1C (configuration not stated)	x	x	x	79*	x	x
c1ccc(-c2cnnc(-c3ccccn3)n2)cc1	-15	10	-2	-17	x	-30
CCCCNc1c(-c2ccc(-c3ccc(OC)cc3)c(OC)c2)nc2ccccn12	1	251*	i	38	x	-10
COc1ccccc1NC(=O)CCSCCC(=O)Nc1ccccc1OC	1	45*	0	-1	0	-19
SMILES	PrPC TRFRET	PfHsp40 rescue	Vc quorum ag	SSB-PriA inh	SARS 3CLpro inh	PrP UTR inh
CC(C)CS(=O)(=O)Nc1ccc2c(c1)N(C(=O)c1ccco1)CC2	x	x	x	-1	x	x
CC(C)(C)c1ccc(C(=O)Nc2ccc3c(c2)CN(S(=O)(=O)c2ccccc2)CC3)cc1	x	x	x	11	x	x
CCCNC(=O)CC(NS(=O)(=O)c1ccc(Cl)cc1)c1ccco1 (configuration not stated)	3	124*	-1	-2	-1	-11
CCC(=O)NC(N)=Nc1nc(C)c2cc(OC)ccc2n1	x	x	x	-8	x	x
O=[N+]([O-])c1ccc2c(c1)Cc1cc(O)ccc1-2	-33	51*	i	-13	x	-30
CCOc1cc(C(C(=O)NCC2CCCO2)N(C(=O)Cn2nnc3ccccc32)c2ccc(OC)c(OC)c2)ccc1O (configuration not stated)	-5	-1	-1	2	0	-5
CCN(CC)CC(=O)NCC1(c2ccccc2)CCCC1	0	-1	-1	2	-2	-11
COc1ccccc1CNC(=O)CSc1ccc(-c2ccccn2)nn1	-1	314*	-4	34	-1	-16
